Screen size: about 5,500 compounds; about 2,000 (36%) were called active. Another 18% or so got no clear call; they are omitted. No stated cut-off is given here; in the data, active means normalized growth mostly below about 0.91 (no sharp cut-off); inconclusive means no clear call, values can overlap the other calls; inactive means mostly above about 0.92. Some of the results follow.
Test: chemical genetic growth profiling, strain panel (AID 1159580);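 further: tested at 20 µM; growth read once vehicle control cultures reached saturation at 30 °C; 1 = growth at the plate median or of vehicle wells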
Details: growth OD

Measured: normalized growth

CC(C)NCC(O)c1ccc2ccccc2c1 (stereo not drawn)
inactive: S. cerevisiae deletion strains, locus YJR066W, strain TOR1, stronger effect = lower value 0.936 | S. cerevisiae deletion strains, locus YJR075W, strain HOC1, stronger effect = lower value 1.02 | S. cerevisiae deletion strains, locus YKL009W, strain mrt4, stronger effect = lower value 0.998 | S. cerevisiae deletion strains, locus YKL068W, stronger effect = lower value 0.997 | S. cerevisiae deletion strains, locus YKL085W, strain MDH1 (second series), stronger effect = lower value 0.996 | S. cerevisiae deletion strains, locus YKL085W, strain MDH1, stronger effect = lower value 0.996 | S. cerevisiae deletion strains, locus YKL160W, strain elf1, stronger effect = lower value 0.994 | S. cerevisiae deletion strains, locus YKR001C, strain vps1, stronger effect = lower value 1.03 | S. cerevisiae deletion strains, locus YKR026C, strain gcn3, stronger effect = lower value 1 | S. cerevisiae deletion strains, locus YKR091W, strain srl3, stronger effect = lower value 1 | S. cerevisiae deletion strains, locus YLL001W, strain dnm1, stronger effect = lower value 1 | S. cerevisiae deletion strains, locus YLL026W, stronger effect = lower value 0.998 | S. cerevisiae deletion strains, locus YLL041C, strain sdh2, stronger effect = lower value 0.998 | S. cerevisiae deletion strains, locus YLR027C, strain aat2, stronger effect = lower value 1 | S. cerevisiae deletion strains, locus YLR039C, strain RIC1, stronger effect = lower value 1.04 | S. cerevisiae deletion strains, locus YLR058C, strain SHM2, stronger effect = lower value 1.01 | S. cerevisiae deletion strains, locus YLR102C, strain apc9, stronger effect = lower value 0.988 | S. cerevisiae deletion strains, locus YLR113W, strain HOG1, stronger effect = lower value 1.05 | S. cerevisiae deletion strains, locus YLR221C, strain rsa3, stronger effect = lower value 1.02 | S. cerevisiae deletion strains, locus YLR258W, strain gsy2, stronger effect = lower value 0.996 | S. cerevisiae deletion strains, locus YLR262C, strain YPT6 (second series), stronger effect = lower value 0.984 | S. cerevisiae deletion strains, locus YLR262C, strain YPT6, stronger effect = lower value 1.07 | S. cerevisiae deletion strains, locus YLR268W, strain sec22, stronger effect = lower value 0.989 | S. cerevisiae deletion strains, locus YLR320W, strain mms22, stronger effect = lower value 1.01 | S. cerevisiae deletion strains, locus YLR330W, strain CHS5, stronger effect = lower value 1.01 | S. cerevisiae deletion strains, locus YLR342W, strain FKS1 (second series), stronger effect = lower value 1.03 | S. cerevisiae deletion strains, locus YLR342W, strain FKS1, stronger effect = lower value 0.999 | S. cerevisiae deletion strains, locus YLR357W, strain rsc2, stronger effect = lower value 0.984 | S. cerevisiae deletion strains, locus YLR370C, strain arc18, stronger effect = lower value 1.02 | S. cerevisiae deletion strains, locus YLR371W, strain rom2, stronger effect = lower value 0.989 | S. cerevisiae deletion strains, locus YLR384C, strain iki3, stronger effect = lower value 1 | S. cerevisiae deletion strains, locus YLR418C, strain cdc73, stronger effect = lower value 0.997 | S. cerevisiae deletion strains, locus YML016C, strain PPZ1, stronger effect = lower value 1 | S. cerevisiae deletion strains, locus YML032C, strain rad52, stronger effect = lower value 1.01 | S. cerevisiae deletion strains, locus YML120C, strain ndi1, stronger effect = lower value 0.991 | S. cerevisiae deletion strains, locus YML124C, strain tub3, stronger effect = lower value 0.991 | S. cerevisiae deletion strains, locus YMR058W, strain fet3, stronger effect = lower value 1 | S. cerevisiae deletion strains, locus YMR078C, strain ctf18, stronger effect = lower value 0.998 | S. cerevisiae deletion strains, locus YMR125W, strain sto1, stronger effect = lower value 0.982 | S. cerevisiae deletion strains, locus YMR129W, stronger effect = lower value 0.98 | S. cerevisiae deletion strains, locus YMR205C, strain PFK2, stronger effect = lower value 0.981 | S. cerevisiae deletion strains, locus YMR223W, strain ubp8, stronger effect = lower value 0.997 | S. cerevisiae deletion strains, locus YMR231W, strain pep5, stronger effect = lower value 1 | S. cerevisiae deletion strains, locus YMR307W, strain GAS1, stronger effect = lower value 1.06 | S. cerevisiae deletion strains, locus YNL067W, strain RPL9B, stronger effect = lower value 1.04 | S. cerevisiae deletion strains, locus YNL071W, strain lat1, stronger effect = lower value 1 | S. cerevisiae deletion strains, locus YNL153C, strain GIM3, stronger effect = lower value 1.05 | S. cerevisiae deletion strains, locus YNL183C, strain NPR1, stronger effect = lower value 0.968 | S. cerevisiae deletion strains, locus YNL209W, strain ssb2, stronger effect = lower value 1 | S. cerevisiae deletion strains, locus YNL233W, strain BNI4, stronger effect = lower value 1.04 | S. cerevisiae deletion strains, locus YNL248C, strain rpa49, stronger effect = lower value 0.998 | S. cerevisiae deletion strains, locus YNL250W, strain rad50, stronger effect = lower value 0.992 | S. cerevisiae deletion strains, locus YNL271C, strain bni1, stronger effect = lower value 1.01 | S. cerevisiae deletion strains, locus YNL298W, strain CLA4, stronger effect = lower value 1 | S. cerevisiae deletion strains, locus YNL307C, strain MCK1, stronger effect = lower value 0.994 | S. cerevisiae deletion strains, locus YNL322C, strain KRE1 (second series), stronger effect = lower value 1 | S. cerevisiae deletion strains, locus YNL322C, strain KRE1, stronger effect = lower value 1.01 | S. cerevisiae deletion strains, locus YNR049C, strain mso1, stronger effect = lower value 0.999 | S. cerevisiae deletion strains, locus YNR052C, strain pop2, stronger effect = lower value 0.997 | S. cerevisiae deletion strains, locus YOL012C, strain htz1 1.41 | S. cerevisiae deletion strains, locus YOL147C, strain pex11, stronger effect = lower value 1 | S. cerevisiae deletion strains, locus YOR001W, strain rrp6, stronger effect = lower value 1 | S. cerevisiae deletion strains, locus YOR061W, strain CKA2, stronger effect = lower value 1.01 | S. cerevisiae deletion strains, locus YOR069W, strain VPS5, stronger effect = lower value 1.01 | S. cerevisiae deletion strains, locus YOR070C, strain gyp1, stronger effect = lower value 1 | S. cerevisiae deletion strains, locus YOR080W, strain dia2, stronger effect = lower value 0.998 | S. cerevisiae deletion strains, locus YOR083W, strain WHI5, stronger effect = lower value 0.991 | S. cerevisiae deletion strains, locus YOR106W, strain vam3, stronger effect = lower value 1.04 | S. cerevisiae deletion strains, locus YOR136W, strain idh2, stronger effect = lower value 0.997 | S. cerevisiae deletion strains, locus YOR144C, strain elg1, stronger effect = lower value 0.99 | S. cerevisiae deletion strains, locus YOR184W, strain ser1, stronger effect = lower value 0.978 | S. cerevisiae deletion strains, locus YOR231W, strain MKK1, stronger effect = lower value 1.06 | S. cerevisiae deletion strains, locus YOR265W, strain rbl2, stronger effect = lower value 0.99 | S. cerevisiae deletion strains, locus YOR270C, strain vph1, stronger effect = lower value 1.02 | S. cerevisiae deletion strains, locus YOR290C, strain snf2, stronger effect = lower value 0.993 | S. cerevisiae deletion strains, locus YOR316C, strain cot1, stronger effect = lower value 0.992 | S. cerevisiae deletion strains, locus YPL051W, strain arl3, stronger effect = lower value 1.01 | S. cerevisiae deletion strains, locus YPL055C, strain LGE1, stronger effect = lower value 1.06 | S. cerevisiae deletion strains, locus YPL078C, strain atp4, stronger effect = lower value 1.01 | S. cerevisiae deletion strains, locus YPL106C, strain sse1, stronger effect = lower value 0.983 | S. cerevisiae deletion strains, locus YPL240C, strain hsp82, stronger effect = lower value 0.997 | S. cerevisiae deletion strains, locus YPL256C, strain CLN2, stronger effect = lower value 1.02 | S. cerevisiae deletion strains, locus YPR119W, strain clb2, stronger effect = lower value 0.99 | S. cerevisiae deletion strains, locus YPR141C, strain kar3, stronger effect = lower value 0.994 | S. cerevisiae deletion strains, locus YPR163C, strain tif3, stronger effect = lower value 0.99 | S. cerevisiae deletion strains, locus YPR167C, strain met16, stronger effect = lower value 0.989 | S. cerevisiae deletion strains, strain wtn01, stronger effect = lower value 1.03 | S. cerevisiae strains, strain wild type, stronger effect = lower value 1.01

Source: PubChem BioAssay AID1159580 (chemical genetic matrix, 2015)
